The panel holds about 83,000 compounds, 20% with a hit somewhere; the sample as a whole holds those more often.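 Activity criterion: percent growth below 10, measured after cells in 96-well plates were exposed to a single compound concentration for 48 hours.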 Activity calls are given as the source filed them.
How the values were obtained:
Test in all cases: NCI-60 one-dose screen, 48 h (100 = growth as untreated, 0 = no growth, -100 = all killed)
Details in all cases: 10 µM
[1] = system: DU-145 prostate
[2] = system: MALME-3M melanoma
[3] = system: MDA-MB-231 breast
[4] = system: RXF 393 renal
[5] = system: SF-268 CNS
[6] = system: SF-295 CNS
[7] = system: SF-539 CNS
[8] = system: UACC-257 melanoma
[9] = system: M14 melanoma
[10] = system: HCT-15 colon
[11] = system: HT29 colon
[12] = system: SNB-75 CNS
[13] = system: SNB-19 CNS
[14] = system: U251 CNS
[15] = system: PC-3 prostate
[16] = system: SK-MEL-5 melanoma
[17] = system: UACC-62 melanoma
[18] = system: LOX IMVI melanoma
[19] = system: SK-MEL-28 melanoma
[20] = system: K-562 leukemia

SMILES	growth [1]	growth [2]	growth [3]	growth [4]	growth [5]	growth [6]	growth [7]	growth [8]	growth [9]	growth [10]	growth [11]	growth [12]	growth [13]	growth [14]	growth [15]	growth [16]	growth [17]	growth [18]	growth [19]	growth [20]
CCC1NC(=O)c2cc(S(N)(=O)=O)c(Cl)cc2N1 (stereo not drawn)	124% (inactive)	118% (inactive)	109% (inactive)	115% (inactive)	115% (inactive)	93% (inactive)	115% (inactive)	104% (inactive)	110% (inactive)	109% (inactive)	109% (inactive)	105% (inactive)	105% (inactive)	96.3% (inactive)	93.6% (inactive)	104% (inactive)	103% (inactive)	99.9% (inactive)	121% (inactive)	–
Cc1ccc(C(SCC(N)C(=O)O)(c2ccc(C)cc2)c2ccc(C)cc2)cc1 (stereo not drawn)	-39% (active)	–	1.37% (active)	–	17.6% (inactive)	-13.8% (active)	-29.7% (active)	-18.5% (active)	-74.5% (active)	30.1% (inactive)	14.1% (inactive)	-6.9% (active)	–	25.4% (inactive)	11.2% (inactive)	16.5% (inactive)	30.7% (inactive)	40.6% (inactive)	56.6% (inactive)	0.419% (active)
Cc1cc(C(C#N)c2ccc(Cl)cc2)c(Cl)cc1NC(=O)c1cc(I)cc(I)c1O (stereo not drawn)	72.7% (inactive)	58.1% (inactive)	46.6% (inactive)	48.9% (inactive)	33.7% (inactive)	-20.9% (active)	31.5% (inactive)	71.3% (inactive)	32.3% (inactive)	28.8% (inactive)	58% (inactive)	112% (inactive)	39.3% (inactive)	40.4% (inactive)	13.8% (inactive)	13.1% (inactive)	11.5% (inactive)	75.1% (inactive)	63.5% (inactive)	–
CCCCCOC(=O)Nc1nc(=O)n(C2O[C@H](C)[C@@H](O)[C@H]2O)cc1F (stereo partly drawn)	115% (inactive)	103% (inactive)	90.9% (inactive)	98.1% (inactive)	95.4% (inactive)	98.1% (inactive)	101% (inactive)	96.2% (inactive)	108% (inactive)	101% (inactive)	–	77.1% (inactive)	101% (inactive)	94.8% (inactive)	90.9% (inactive)	99.8% (inactive)	95% (inactive)	100% (inactive)	115% (inactive)	–
CC(C)Cc1ccc([C@H](C)C(=O)O)cc1	122% (inactive)	107% (inactive)	108% (inactive)	114% (inactive)	111% (inactive)	99% (inactive)	104% (inactive)	107% (inactive)	101% (inactive)	97% (inactive)	106% (inactive)	79.4% (inactive)	108% (inactive)	101% (inactive)	93.6% (inactive)	102% (inactive)	103% (inactive)	101% (inactive)	109% (inactive)	–
C[C@@H](O)[C@H]1C(=O)N2C(C(=O)O)=C(SC3CN[C@H](C(=O)N(C)C)C3)[C@H](C)[C@H]12 (stereo partly drawn)	110% (inactive)	92.9% (inactive)	99.6% (inactive)	114% (inactive)	105% (inactive)	96.2% (inactive)	113% (inactive)	106% (inactive)	100% (inactive)	104% (inactive)	103% (inactive)	94.1% (inactive)	119% (inactive)	99.3% (inactive)	92.4% (inactive)	102% (inactive)	99.4% (inactive)	96.4% (inactive)	109% (inactive)	–
CCCCc1oc2ccccc2c1C(=O)c1cc(I)c(OCCN(CC)CC)c(I)c1	34.1% (inactive)	-72.6% (active)	-79.8% (active)	-70.3% (active)	30.8% (inactive)	-66.7% (active)	-19% (active)	-61% (active)	-75.3% (active)	-50.5% (active)	-61.2% (active)	12.5% (inactive)	-60.6% (active)	-86.3% (active)	-8.07% (active)	-100% (active)	-86.8% (active)	-88.7% (active)	-87.8% (active)	–
CN(C)CCCN1c2ccccc2CCc2ccc(Cl)cc21	87.1% (inactive)	36.7% (inactive)	15.8% (inactive)	28.3% (inactive)	59.4% (inactive)	75.6% (inactive)	83.5% (inactive)	-11.9% (active)	7.07% (active)	51.4% (inactive)	18.8% (inactive)	39.2% (inactive)	–	55.4% (inactive)	40.8% (inactive)	-29.7% (active)	7.82% (active)	56.9% (inactive)	36.9% (inactive)	–
CCc1c2c(nc3ccc(OC(=O)N4CCC(N5CCCCC5)CC4)cc13)-c1cc3c(c(=O)n1C2)COC(=O)[C@]3(O)CC	-5.72% (active)	36.2% (inactive)	102% (inactive)	37.7% (inactive)	12.5% (inactive)	-24.5% (active)	-22.1% (active)	57.6% (inactive)	2.35% (active)	53.1% (inactive)	28.8% (inactive)	-5.06% (active)	26% (inactive)	13.6% (inactive)	40.9% (inactive)	-11.9% (active)	17.9% (inactive)	4.61% (active)	67% (inactive)	–
C=C1CCC2(C#N)[C@H]3[C@H](CC[C@@H]2C)[C@@H](C)C[C@@H](CC(C)(C)NC(=O)CN2CCC2=O)[C@H]13 (stereo partly drawn)	89.5% (inactive)	83.2% (inactive)	47.6% (inactive)	55.5% (inactive)	63.3% (inactive)	60.5% (inactive)	47% (inactive)	80.8% (inactive)	54.9% (inactive)	47.3% (inactive)	75.6% (inactive)	57.4% (inactive)	40.2% (inactive)	33.6% (inactive)	17.8% (inactive)	27.4% (inactive)	48.5% (inactive)	54.2% (inactive)	73.9% (inactive)	–
CN(C)c1ncnc2c1nnn2C1OC(CO)C(O)C1O (stereo not drawn)	15.9% (inactive)	-10.4% (active)	36.5% (inactive)	-2.59% (active)	24.9% (inactive)	6.4% (active)	-2.72% (active)	11.8% (inactive)	-13.2% (active)	7.45% (active)	0.427% (active)	28.3% (inactive)	33.9% (inactive)	–	21.7% (inactive)	-12.6% (active)	-32.9% (active)	9.03% (active)	12.6% (inactive)	–
COc1ccc(CCN2CCC(Nc3nc4ccccc4n3Cc3ccc(F)cc3)CC2)cc1	46.4% (inactive)	-79.5% (active)	-31.5% (active)	-67.8% (active)	27.7% (inactive)	-85.7% (active)	-81% (active)	-81.7% (active)	-99.4% (active)	-23% (active)	-53.6% (active)	-29.9% (active)	40.6% (inactive)	-70.9% (active)	29.4% (inactive)	-100% (active)	-85.6% (active)	-87.9% (active)	-76.7% (active)	–
O=c1[nH]c(=O)n(C2C[C@H](O)[C@@H](CO)O2)cc1C(F)(F)F (stereo partly drawn)	123% (inactive)	107% (inactive)	107% (inactive)	116% (inactive)	114% (inactive)	92.5% (inactive)	112% (inactive)	107% (inactive)	108% (inactive)	107% (inactive)	103% (inactive)	94.3% (inactive)	119% (inactive)	102% (inactive)	91.9% (inactive)	106% (inactive)	108% (inactive)	103% (inactive)	120% (inactive)	–
CN1CCN(c2cc3c(cc2F)c(=O)c(C(=O)O)cn3-c2ccc(F)cc2)CC1	118% (inactive)	96.3% (inactive)	109% (inactive)	116% (inactive)	93.2% (inactive)	99.8% (inactive)	99.7% (inactive)	105% (inactive)	93% (inactive)	99.2% (inactive)	91.2% (inactive)	55.2% (inactive)	98.2% (inactive)	106% (inactive)	90.4% (inactive)	95.5% (inactive)	90.2% (inactive)	84.7% (inactive)	105% (inactive)	–
CC(=O)/C(=C/c1ccc(Br)cc1)C(=O)c1ccccc1	81.6% (inactive)	–	77.4% (inactive)	–	67.4% (inactive)	88.9% (inactive)	96.7% (inactive)	78.3% (inactive)	69.9% (inactive)	46.6% (inactive)	76.6% (inactive)	84.5% (inactive)	–	–	80.6% (inactive)	66.3% (inactive)	–	-61.9% (active)	100% (inactive)	30.7% (inactive)
C[C@]12CCC3c4ccc(O)cc4C[C@@H](CCCCCCCCCS(=O)CCCC(F)(F)C(F)(F)F)C3C1CC[C@@H]2O (stereo partly drawn)	103% (inactive)	103% (inactive)	79.5% (inactive)	87.5% (inactive)	97.1% (inactive)	42.8% (inactive)	86.4% (inactive)	91.5% (inactive)	100% (inactive)	71.6% (inactive)	72.1% (inactive)	64.4% (inactive)	89.8% (inactive)	68.3% (inactive)	52.5% (inactive)	76% (inactive)	83.3% (inactive)	90.1% (inactive)	–	–
Cc1ccccc1N1C(=O)c2cc(S(N)(=O)=O)c(Cl)cc2NC1C (stereo not drawn)	111% (inactive)	103% (inactive)	119% (inactive)	128% (inactive)	106% (inactive)	103% (inactive)	111% (inactive)	102% (inactive)	111% (inactive)	108% (inactive)	101% (inactive)	87.1% (inactive)	116% (inactive)	105% (inactive)	93.6% (inactive)	104% (inactive)	114% (inactive)	99.7% (inactive)	116% (inactive)	–

From PubChem BioAssay (NCI)
